# Source: PubChem BioAssay (National Center for Advancing Translational Sciences (NCATS))
# In the library only some 7% were active in any assay of this set; here they are far more common.
# BAZ2B inh – inhibitors of human BAZ2B bromodomain. AlphaScreen BAZ2B-H3K14Ac peptide displacement. 360,000 tested, 4.4% active. AID 504333. Potency, µM (top dose mostly 114 µM), inactives show at the highest dose activity change, negative = inhibition, actives largely listed as inhibitors; also: potency is read from the fitted curve at half-maximal effect; % is scaled to controls: 0 for no effect and ±100 for the full control effect; nearly all actives have a fitted effect of over 60% in size
# Target sequence (Q9UIF8 whole entry, looked up): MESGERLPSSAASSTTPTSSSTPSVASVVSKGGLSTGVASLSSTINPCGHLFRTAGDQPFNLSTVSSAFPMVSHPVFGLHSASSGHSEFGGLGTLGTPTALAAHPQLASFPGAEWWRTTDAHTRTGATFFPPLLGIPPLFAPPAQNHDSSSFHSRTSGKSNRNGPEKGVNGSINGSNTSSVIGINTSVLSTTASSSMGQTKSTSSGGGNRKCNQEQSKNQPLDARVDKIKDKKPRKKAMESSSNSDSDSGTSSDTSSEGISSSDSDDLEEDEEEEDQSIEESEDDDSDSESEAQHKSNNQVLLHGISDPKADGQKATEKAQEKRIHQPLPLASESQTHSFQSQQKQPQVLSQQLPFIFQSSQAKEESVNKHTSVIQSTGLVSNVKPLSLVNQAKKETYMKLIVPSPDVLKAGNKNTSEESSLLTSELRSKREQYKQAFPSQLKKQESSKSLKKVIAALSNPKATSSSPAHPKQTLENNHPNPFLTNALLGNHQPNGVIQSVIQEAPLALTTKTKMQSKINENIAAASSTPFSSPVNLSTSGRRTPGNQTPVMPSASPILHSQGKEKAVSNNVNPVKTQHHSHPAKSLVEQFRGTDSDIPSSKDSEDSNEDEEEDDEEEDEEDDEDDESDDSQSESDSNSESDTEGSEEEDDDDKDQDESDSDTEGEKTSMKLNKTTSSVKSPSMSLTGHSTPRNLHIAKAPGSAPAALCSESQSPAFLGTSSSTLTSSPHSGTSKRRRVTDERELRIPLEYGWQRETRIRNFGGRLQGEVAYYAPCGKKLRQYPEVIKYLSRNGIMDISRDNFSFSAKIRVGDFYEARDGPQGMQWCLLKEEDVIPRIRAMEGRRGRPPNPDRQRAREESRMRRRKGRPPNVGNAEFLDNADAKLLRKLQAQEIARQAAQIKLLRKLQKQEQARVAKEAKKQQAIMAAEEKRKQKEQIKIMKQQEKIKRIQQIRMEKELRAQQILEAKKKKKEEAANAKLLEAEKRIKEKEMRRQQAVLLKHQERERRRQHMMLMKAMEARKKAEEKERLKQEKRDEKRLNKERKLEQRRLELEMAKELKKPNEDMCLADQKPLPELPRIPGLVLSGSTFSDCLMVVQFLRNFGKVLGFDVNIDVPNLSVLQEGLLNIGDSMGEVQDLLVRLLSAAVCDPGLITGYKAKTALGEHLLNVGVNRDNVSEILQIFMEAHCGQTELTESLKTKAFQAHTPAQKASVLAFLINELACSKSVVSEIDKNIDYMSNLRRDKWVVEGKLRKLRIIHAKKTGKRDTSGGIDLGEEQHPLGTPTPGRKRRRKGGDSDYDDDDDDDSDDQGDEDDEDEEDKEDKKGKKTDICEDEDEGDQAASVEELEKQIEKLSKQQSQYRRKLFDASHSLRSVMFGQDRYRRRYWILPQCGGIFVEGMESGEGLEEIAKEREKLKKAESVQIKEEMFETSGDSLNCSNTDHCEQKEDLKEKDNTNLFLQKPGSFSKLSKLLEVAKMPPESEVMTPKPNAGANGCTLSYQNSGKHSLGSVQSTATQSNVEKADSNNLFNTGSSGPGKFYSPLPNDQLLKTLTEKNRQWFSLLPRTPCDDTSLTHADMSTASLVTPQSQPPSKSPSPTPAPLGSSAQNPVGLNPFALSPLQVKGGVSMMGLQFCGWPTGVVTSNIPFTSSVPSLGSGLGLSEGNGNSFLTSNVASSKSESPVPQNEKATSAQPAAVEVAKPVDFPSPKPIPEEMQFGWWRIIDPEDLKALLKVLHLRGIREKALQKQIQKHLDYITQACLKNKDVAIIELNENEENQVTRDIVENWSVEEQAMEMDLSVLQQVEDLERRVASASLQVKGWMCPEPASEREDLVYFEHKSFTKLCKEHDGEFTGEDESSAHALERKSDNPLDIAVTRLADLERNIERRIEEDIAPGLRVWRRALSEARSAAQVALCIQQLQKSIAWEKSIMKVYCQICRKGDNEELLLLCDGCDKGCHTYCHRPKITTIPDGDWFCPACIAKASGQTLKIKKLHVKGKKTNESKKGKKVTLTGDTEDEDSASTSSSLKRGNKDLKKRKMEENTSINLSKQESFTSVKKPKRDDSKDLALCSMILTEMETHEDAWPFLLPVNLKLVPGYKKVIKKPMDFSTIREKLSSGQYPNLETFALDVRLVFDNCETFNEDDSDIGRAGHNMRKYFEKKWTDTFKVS
#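 Compounds, titrated to a top concentration of 110 uM, were incubated 30 min at room temperature with preformed BAZ2B/acetyl-K14 H3 peptide complex (50 nM each). Proximity signal was measured by AlphaScreen after 20 min with beads.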
# PLK1 PBD block – inhibitors of human PLK1 polo-box domain binding. P53350. Plk1 PBD binding of FITC phosphopeptide, fluorescence polarization. Potency, µM, for inactives: max response, negative = inhibition, most hits filed as inhibitors. 360,000 tested, 2.8% active. AID 720504; also: potency is read from the fitted curve at half-maximal effect; series mostly up to about 57 µM; % is scaled to controls: 0 for no effect and ±100 for the full control effect; nearly all actives have a fitted effect of over 65% in size
# HP1b chromo inh – inhibitors of HP1-beta chromodomain binding to methylated histone tails; P83916; Potency, µM (doses to about 114 µM), inactives show at the top dose activity change, negative = inhibition, usual class: inhibitors; AlphaScreen HP1-beta / biotin-H3K9me3 peptide binding; 390,000 tested, 0.56% active; also: potency is read from the fitted curve at half-maximal effect; nearly all actives have a fitted effect of over 70% in size
#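 Compound inhibition of the preformed complex between 50 nM HP1-beta and 50 nM biotinylated H3K9me3 peptide was read by AlphaScreen. Buffer was PBS pH 7.4 with 0.01% Tween-20. Incubations ran 30 min at room temperature, with 10 ug/mL donor/acceptor beads.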
# PI5P4K alpha inh – inhibitors of human PI5P4K alpha | 330,000 tested, 1.2% active | P48426 | PI5P4Kalpha enzyme, ADP-Glo luminescence, 60 min; stronger effect = lower value | AID 652105 | max response, %; active = max response of -50% or lower; inconclusive = between -30% and -50%; inactive = -30% or higher; also: value at the top dose of about 77 µM; % is scaled to controls: 0 for no effect and ±100 for the full control effect
#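 PI5P4Kalpha ADP-Glo assay; 5 microM ATP final; 60 min RT reaction; HEPES pH 7.4/EGTA/CHAPS, 5% DMSO; controls lacking substrate or enzyme; luminescent end-point.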
# KAT2A inh – inhibitors of human GCN5L2 histone acetyltransferase. Q92830. GCN5L2 HAT assay, ThioGlo1 CoA-SH fluorescence. Potency, µM (doses to about 58.9 µM), for the others: at the top dose activity change, negative = inhibition, actives largely listed as inhibitors. 390,000 tested, 0.21% active. AID 504327; also: potency is read from the fitted curve at half-maximal effect; % is scaled to controls: 0 for no effect and ±100 for the full control effect
#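 GCN5L2 (20 nM) in 50mM HEPES pH 7.5, 0.1mM EDTA, 0.01% Tween-20 preincubated 15 min with compounds at room temperature. Reaction started with H3(1-25) 75uM, acetyl-CoA 70uM, ThioGlo1 50uM; CoA-thiol fluorescence (Ex340/Em540) read at 0 and 20 min.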
# JMJD2A Tudor inh – JMJD2A Tudor domain (human) inhibition | AlphaScreen JMJD2A-Tudor / H3K4me3 peptide binding | Potency, µM (titrated, usually from 114 µM), for inactives: top-dose activity change, negative = inhibition, actives largely listed as inhibitors | AID 504339 | 390,000 tested, 4.4% active | O75164; also: potency is read from the fitted curve at half-maximal effect; % is scaled to controls: 0 for no effect and ±100 for the full control effect; nearly all actives have a fitted effect of over 50% in size
# * hit, by the source's call; ? = inconclusive; nt = not tested or not shown; [ ] = dose if it differs, or a comment. Unless noted, calls follow the shape of the dose curve; as a rule, active = well fitted curve in the direction sought with a large enough effect; inconclusive = small, poorly fitted or top-dose-only effect, or another doubt; inactive = no such curve, though single readings can be large; an effect the other way counts as inactive or inconclusive.
SMILES,BAZ2B inh,PLK1 PBD block,HP1b chromo inh,PI5P4K alpha inh,KAT2A inh,JMJD2A Tudor inh
O=C(O)CSCCc1ccccn1,-34.4%,29.9µM*,16.7%,1.3,-2.5%,-30.1%[11.4 µM]
Cc1cccc(N2CCN(C(=O)NCc3ccc(F)cc3)CC2)c1C,10.0%,29.9µM*,26.2%,-10.0,-25.8%,?
O=C(COC(=O)/C=C/c1ccco1)NCc1ccccc1Cl,14.8%,-11.8%,24.5%,-1.7,-7.3%,-13.3%
Cc1ccc(S(=O)(=O)Nc2ccc(Nc3ccccc3)cc2)cc1,?,7.3%,-13.6%,-4.7,-8.1%,?
O=C(NCCCO)c1cc2c(cn1)[nH]c1ccccc12,?,1.3%,34.6%,-2.3,-3.8%,-20.4%
Cc1c(Cl)cc(C(C)C)c(O)c1CN1CCOCC1,nt,-4.6%,69.2%,38.0,nt,6.9%
COCC(O)Cn1ccnc1N=Nc1ccccc1 (stereo unspecified),nt,1.3%,nt,-12.0,nt,nt
O=C(COC(=O)c1cc(S(=O)(=O)N2CCc3ccccc3C2)ccc1Cl)NCc1ccco1,?,?,?,?,?,79.4µM*
C[n+]1ccccc1N1CCN(c2ccccc2Cl)CC1,-13.7%,26.7µM*,-1.2%,-9.9,-13.1%,79.4µM*
O=C(OCN1C(=O)c2ccccc2C1=O)c1ccco1,-2.7%,-8.9%,14.7%,-6.5,-8.5%,-4.5%
CCN1C(=O)/C(=C2/SC(C)=C(C)N2CC)SC1=S,-1.7%,-10.2%,5.4%,1.3,1.7%,-18.6%
O=[N+]([O-])c1ccccc1CN1CCN(S(=O)(=O)Cc2ccccc2)CC1,44.7µM*,-15.0%,?,0.2,-3.0%,0.794µM*
CC(OC(=O)c1ccccc1)C(=O)NCc1ccco1 (stereo unspecified),nt,-2.5%,30.2%,-3.1,-2.0%,-20.6%
CC(=O)c1ccc(NC(=O)C(C)n2c3ccccc3c3nc(=O)cc(C)n32)cc1 (stereo unspecified),-3.9%,-6.2%,23.2%,1.3,?,-12.6%
CN(Cc1ccccc1)C1CCN(Cc2ccccc2[N+](=O)[O-])CC1,20µM*,-7.2%,?,-2.3,-10.0%,11.2µM*
Cc1ccnc(Nc2nc(-c3sc(C)nc3C)cs2)c1,nt,-8.7%,?,-7.3,nt,79.4µM*
O=C(COC(=O)/C=C/c1ccco1)Nc1ncc(C(F)(F)F)cc1Cl,44.7µM*,-25.2%,50.1µM*,-1.2,6.6%,35.5µM*
Cc1ccc(S(=O)(=O)N2CCC(C(=O)N(C)C3CCS(=O)(=O)C3)CC2)cc1 (stereo unspecified),7.2%,5.97µM*,?,?,-5.2%,?
CC(C)c1ccc(NC(=O)C(Cc2ccccc2)NS(=O)(=O)c2ccc3c(c2)oc(=O)n3C)cc1 (stereo unspecified),-5.2%[57.1 µM],nt,34.5%,nt,0.1%,0.7%
Cc1cccc(C)c1OCC(=O)N/N=C/C=C/c1ccco1,-17.7%,-10.2%,37.6%,-12.3,-9.0%,-28.9%
COc1cc2c(cc1OC)CN(C(=O)c1cc(Cl)nc(Cl)c1)CC2,-9.0%,-5.9%,7.7%,-1.1,-15.2%,-15.3%
COc1ccc(S(=O)(=O)Nc2c(F)cccc2F)cc1,-14.5%,29.9µM*,50.1µM*,-17.3,?,25.1µM*
C/C(=N\NC(=O)c1ccn(C)n1)c1cccc(NC(=O)c2ccncc2)c1,-5.3%,-5.9%,-4.8%,1.7,2.2%,10µM*
O=C(CSc1nc2ccccc2s1)N1CCCCC1,-3.0%,15µM*,25.5%,nt,-19.0%,-23.0%
O=c1c2ccccc2oc2nc(-c3ccco3)n(Cc3ccccc3)c(=O)c12,56.2µM*,-15.7%,20.4%,1.2,0.5%,-13.6%
SMILES,BAZ2B inh,PLK1 PBD block,HP1b chromo inh,PI5P4K alpha inh,KAT2A inh,JMJD2A Tudor inh
N#CCCN(C(=O)COC(=O)C1CCN(S(=O)(=O)c2cccs2)CC1)c1ccccc1,10.2%,6.0%,53.0%,-0.3,-10.5%,-3.4%
CCCN1CCN(CCCNC(=O)Cn2c(-c3cccs3)cc3ccccc32)CC1,-13.2%,nt,5.9%,nt,-5.6%,-24.8%
CCCN(CCO)Cc1ccc(F)c(Br)c1,79.4µM*,-0.5%,?,nt,3.8%,14.1µM*
S=C(Nc1ccc(Cl)cc1)c1nc2ccccc2[nH]1,44.7µM*,5.1%,?,-2.9,-3.0%,?
Cc1cc(C(=O)OCC(=O)Nc2cccc(S(=O)(=O)N3CCOCC3)c2)c(C)o1,-9.4%,26.7µM*,-30.6%,-15.5,-0.3%,-9.9%[11.4 µM]
CCOC(=O)c1ccc(NS(=O)(=O)c2cc3c(cc2C)NC(=O)CO3)cc1,-17.2%,29.9µM*,3.5%,-10.6,-0.7%,?
CC1CCCN(C(=O)c2sc3cc([N+](=O)[O-])ccc3c2Cl)C1 (stereo unspecified),50.1µM*,-11.8%,?,3.1,-13.6%,?
Fc1cccc(NC(=S)NNc2c3ccccc3nc3ccccc23)c1,7.08µM*,-1.5%,?,?,1.9%,?
c1coc(-c2nnc(-c3ccco3)nn2)c1,20µM*,-11.2%,44.7µM*,-79.3*,-22.1%,25.1µM*
CCOc1ccc(S(=O)(=O)N2CCOCC2)c2ccccc12,2.4%,-9.6%,39.6%,1.1,-6.3%,-12.6%
CC1CCc2c(sc(NC(=O)Cn3nc(C(F)(F)F)c4c3CCCCC4)c2C#N)C1 (stereo unspecified),23.4%,26.7µM*,-35.3%,nt,?,-19.4%
Cc1cc(C)cc(OCC(=O)Nc2c(C)ccc3nsnc23)c1,-3.7%,nt,34.5%,nt,1.2%,9.0%
CCCCc1ccc(/C=C2\C(=O)ON=C2c2ccccc2)s1,9.2%,-9.2%,31.0%,24.3,-5.3%,-10.7%
CCCC[C@@H]1C=C(C(=O)O)[C@H](c2ccc(C#N)cc2)N1S(=O)(=O)c1ccc(C)cc1,nt,-8.7%,28.1%,-0.4,-0.7%,-14.4%
CCCCN(CC)C(=O)c1nn(C)c2c1CSc1ccccc1-2,?,nt,21.3%,nt,-18.2%,?
CC1(C)CC(=O)C(C(c2ccc(Br)cc2)C2C(=O)CC(C)(C)CC2=O)C(=O)C1,3.8%,18.9µM*,40.7%,2.9,-5.0%,-24.7%
COc1ccc(S(=O)(=O)c2c(O)c3ccc(C(=O)Nc4ccc(F)cc4)cc3[nH]c2=O)cc1,-29.3%,29.9µM*,-0.9%,?,-8.0%,50.1µM*
CC(/C=N/n1c(-c2cccnc2)n[nH]c1=S)=C\c1ccco1,-35.1%,?,-32.7%,?,-12.9%,3.98µM*
COc1ccc(C(=O)/C=C/c2ccc(O)cc2)c(O)c1C/C=C(\C)CCC=C(C)C,nt,1.2%,-19.1%,74.8,-24.2%,28.2µM*
CN(C)c1ccc(NC(=O)Cn2cc(S(=O)(=O)Cc3ccccc3Cl)c3ccccc32)cc1,25.1µM*,nt,-17.8%,nt,-14.6%,?
COc1ccc(NC(=O)Nc2nnc(N(CC(C)C)CC(C)C)s2)c(OC)c1,-3.3%,nt,57.7%,nt,1.9%,-1.3%
